The text below walks through data of PubChem BioAssay (Tox21).

Results filed as inconclusive are left out. A call without a number means that no potency is given here. Calls of active or inactive are those of the source. Calls follow the shape of the dose curve; as a rule, active = well fitted activation curve with a large enough effect in the signal ratio in the repeat runs (not every such curve was filed as active); inconclusive = weak or mixed curves; inactive = flat fitted curve, though single readings scatter; the % refers to the signal ratio.
Potency is read from the fitted curve at half-maximal effect.

The nature of this assay: p53 small molecule agonists, cell-based qHTS assay (AID 1963582). Conditions: HCT-116 p53RE-bla reporter, beta-lactamase FRET ratio, 16 h; series mostly up to 66 µM. The source says: National Center for Advancing Translational Sciences [NCATS]
Division of Preclinical Innovation [DPI]
U.S. Environmental Protection Agency [EPA]
National Institutes of Environmental Health Sciences [NIEHS]
National Toxicology Program [NTP]
U.S. Food and Drug Administration [FDA]
p53, a tumor suppressor protein, is activated following cellular insult, including DNA damage and other cellular stresses. The activation of p53 regulates cell fate by inducing DNA repair, cell cycle arrest, apoptosis, or cellular senescence. The activation of p53, therefore, is a good indicator of DNA damage and other cellular stresses. […] The activation of the reporter gene under culture conditions can be detected by fluorescence intensity. This cell line was used to screen the Tox21 10K compound library in a 1536-well plate format and to identify agonists that activate the p53 signaling pathway.
Tox21 Assay Protocol Summary:
The p53RE-bla cells were dispensed at 4,000 cells/5 ul/well in 1536-well black wall/clear bottom plates using a Multidrop dispenser. After the assay plates were incubated at a 37 C/5% CO2 incubator for 5 hours, 23 nL of compounds dissolved in DMSO, positive controls or DMSO only was transferred to the assay plate by a pin tool. The plates were incubated at 37 C for 16 hours. After 1 uL of LiveBLAzerTM B/G FRET substrate was added using a Flying Reagent Dispenser, the plates were incubated at room temperature for 2 hours, and fluorescence intensity was measured by an Envision plate reader.
Background: Quantitative high-throughput screening tests each substance at several concentrations.
In the case of `CCN(CC)CCOC(=O)C(C)(c1ccccc1)c1ccccc1`, the Potency result was “inactive”.

For `COc1cc(C[C@@H](C)N)c(OC)cc1Br`, the Potency result was “inactive”.

`CN(C)C(=O)Oc1cc(OC(=O)N(C)C)cc(C(O)CNC(C)(C)C)c1` (stereo not given): the Potency result is “inactive”.

`CC(Cl)C(C)Cl` (stereo not given): the Potency entry was “inactive”.

In the case of `COc1ccc2c(c1OC)CN1CCc3cc4c(cc3C1C2)OCO4` (stereo not given), the Potency entry is “inactive”.

For `Clc1ccc(C(Cl)(Cl)Cl)cc1Cl`, the Potency entry was “inactive”.

With `CCOC(=O)c1cn2nc(OP(=S)(OCC)OCC)cc2nc1C`, the Potency result is “inactive”.

With `FC(F)C(F)(F)OCC(Cn1cncn1)c1ccc(Cl)cc1Cl` (stereo not given), the Potency entry is “inactive”.

For `CC[N+]1(C)CCCC(OC(=O)C(O)(c2ccccc2)c2ccccc2)C1` (stereo not given), the Potency entry was “inactive”.

With `CN/C(=N\[N+](=O)[O-])NCC1CCOC1` (stereo not given), the Potency result is “inactive”.

`COP(=S)(OC)Oc1ccc(S(N)(=O)=O)cc1`: the Potency result was “inactive”.

In the case of `N#CCCSCCC#N`, the Potency result was “inactive”.

For `CN(C)CCc1c[nH]c2cccc(O)c12`, the Potency entry was “inactive”.

As to `CN1C2CCC(C)(C)C1CC(OC(=O)C(O)(c1cccs1)c1cccs1)C2` (stereo not given), the Potency entry is “inactive”.

`C[C@@H]1CC[C@H]2[C@@H](C)C(=O)O[C@@H]3O[C@@]4(C)CC[C@@H]1[C@]32OO4`: the Potency entry is “inactive”.

As for `COc1ccc2c(c1OC)C(=O)O[C@H]2[C@@H]1c2cc3c(cc2CCN1C)OCO3`, the Potency entry is “inactive”.

On to `O=C1Nc2ccc(Cl)cc2C(c2ccccc2)=NC1O` (stereo not given), for which the Potency entry is “inactive”.

Regarding `CC(C)(Cl)[N+](=O)[O-]`, the Potency result is “inactive”.

Consider `Oc1cc(Cl)cc(Cl)c1`, for which the Potency result is “inactive”.

As to `CC(O)(CS(=O)(=O)c1ccc(F)cc1)C(=O)Nc1ccc(C#N)c(C(F)(F)F)c1` (stereo not given), the Potency result is “inactive”.

`CCCN(CCC)CCc1c[nH]c2ccccc12`: the Potency entry is “inactive”.

With `CCS(=O)(=O)C(C)(C)S(=O)(=O)CC`, the Potency entry is “inactive”.

With `CCc1ccc(C2CCNCC2)cc1`, the Potency result is “inactive”.

On to `Nc1nc(N)nc(N)n1`, for which the Potency entry is “inactive”.

Regarding `CC(Cc1ccccc1)N(C)Cc1ccco1` (stereo not given), the Potency entry is “inactive”.

As for `BrCCCCCCBr`, the Potency result is “inactive”.

For `CCOc1cc(Oc2ccc(C(F)(F)F)cc2Cl)ccc1[N+](=O)[O-]`, the Potency result is “inactive”.

For the compound `Cc1cc(C2CC2)nc(Nc2ccccc2)n1`, the Potency result is “inactive”.

For `CCC1(c2ccccc2)C(=O)N=C(O)NC1=O` (stereo not given), the Potency entry is “inactive”.

Consider `O=NN1CCN(N=O)CC1`, for which the Potency entry is “inactive”.

For `FC(F)(F)c1cccc(C2=CCN(CCc3ccc4ccccc4c3)CC2)c1`, the Potency entry was “inactive”.

Take `O=C(O)C(F)(F)C(F)(F)C(F)(F)C(F)(F)C(F)(F)F`: the Potency result is “inactive”.

In the case of `O=C(CBr)OCc1ccccc1`, the Potency entry was “inactive”.

Take `COc1cc(C=O)cc2c1[C@H](COC(N)=O)[C@]1(OC(C)=O)ON2C[C@H]2[C@@H]1N2C(C)=O`: the Potency was 3.63 µM (active).

With `Clc1cc(Cl)c(-c2cc(Cl)c(Cl)cc2Cl)cc1Cl`, the Potency entry was “inactive”.

Take `CCC/C(=N\OCC)C1=C(O)CC(CC(C)SCC)CC1=O` (stereo not given): the Potency entry was “inactive”.

As to `Clc1ccc(C2(Cn3cncn3)CC(Br)CO2)c(Cl)c1` (stereo not given), the Potency entry was “inactive”.

`CCN(CC)C(=O)N[C@@H]1C=C2c3cccc4[nH]cc(c34)C[C@@H]2N(C)C1`: the Potency entry is “inactive”.

Take `CC(C)(COCC1CO1)COCC1CO1` (stereo not given): the Potency entry was “inactive”.

For `CC(C)N(Cc1ccccc1)C(=O)C(C)(C)C`, the Potency entry is “inactive”.
